Results published in the supplement of paper PMC6555819.

The sequences below were run on VDR:RXRa (NR concentration 270 nM, RXRa partner concentration 90 nM) (assay: PBM binding z-score (relative to random genomic background probes); higher = stronger binding; sequences stand for … in GC…GCGATTGACAGCGTAGAATGAAGG).
Description: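 Protein-binding microarray (Agilent 4x180K custom design, double-stranded 60-nt probes: 5' GC cap, 34-nt variable region, 24-nt constant primer region; full probe sequence given). Purified or IVT nuclear receptor:RXRα heterodimers (3:1 NR:RXRα, mostly 270:90 nM) or homodimers were incubated for 1 h in PBS with 2% milk and no ligand, then detected with Alexa488 antibodies. Fluorescence from o1-orientation probes (~5 replicates averaged) was converted to z-scores against 500 random hg19 background probes. Variable regions are seed direct-repeat (DR0–DR5) sites, all their single-nucleotide variants and half-site ablations.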

| Sequence | PBM binding z-score |
| --- | --- |
| TAGTCTAGGTCATTGGGCCAGTATAGTACGCATC | 2.5 |
| ACTCGGAGGACAAAGCTCAGAGCTACGCCAGTGA | -0.859 |
| CCTAGCAGGCCAATCCGGGTCACTCAAGGCTTGA | 2 |
| ATATGTAGTTTAAGGGTCATTCAGGTTGGTTCGC | 5.34 |
| TTTATTAGTTGAAGGGCAACCGACGAGTCCGTTT | 1.17 |
| TCATATAGGTAAATGCCAGGTGAAAGTCCGATCT | 1.12 |
| CGTCCAAGGTCAGAGAGATCAGTGAATGCCGAGT | 3.72 |
| TCGAGTAGGTTACCAATGGGGCATTCGGCTTTCT | 0.0858 |
| CAGCCTAGGTCAGGGCAAGTATAGGAGGAACGTT | 0.782 |
| TCAGACAGGTGAAGGTAGCTCAGGTACGCAGTCG | 0.353 |
| CCTACTGGGCCACGAAAGGTCATTGACTCAGTGA | 4.12 |
| TCATATAGGTAAACAGGTGAAAGTACGTAAGTTA | 1.48 |
| GCCGCTAGGTCAGGTTGGTCAGCTAACGGGTACG | 0.54 |
| CGAACTAGGTCATACAGGACAGTGAATACATTGA | 3.99 |
| GCTTGTAGATCAAGGTTAAGACAGACTAAGCTAA | 0.166 |
| TTACCAAGGTGAGCTGAGGTCGTTGATCCAACTC | 4.19 |
| CGTCACAGTTCAAGGTAACGTAACAGAAAGCAGC | 1.61 |
| TGTGCTAGGTCAGTTGGTCAGCTAACGAGCTGCC | -0.0889 |
| CGTCCAGGGTCAAGGTCAGTGAAAGAGACTCGAA | 4.79 |
| CTCGAAAGGTCGTGCTCAGGTGAGTATCCCAAAC | 3.03 |

| Sequence | PBM binding z-score |
| --- | --- |
| CAAACTAGGTCACCGAGGTCAAAGTCCGTGCGTA | 8.34 |
| GCAGACCGGTGAAACGCAGGTAACTCAGGGTGGC | -0.857 |
| TCTGCTAGGTCAACGATGGTCAGCTATTCTGCTA | 1.71 |
| CGTCAAAGTTCAACTAAGGTGACGTAAAGCACGC | 4.87 |
| CGTCCAAGCTCAATGCTAGGTCAGTGAAAGCATT | -0.0498 |
| TCTTGGAGATCAATAGAGGTTAAGAAAGTGCGCT | 2.08 |
| AGTCAAAGTTCATCTAGGTAAAGTAAGATATGCT | 4.84 |
| CAAACTCGGTCAAGAGGTCAAAGTCCGCTTCCCG | 5.41 |
| AGAATGAGGTTCAGATCAGGGAAACAGAATACAT | 0.949 |
| ATCGAAAGGTCGACGTGAGTATAGAGAAAGGGAA | 2.53 |
| AGAACGAGGGCACGCTGAGTTGATTGCAGAGTAG | 2.04 |
| CTCGAAAGGTCGCGCTCAGGTGAGTATACCAAAC | 3.55 |
| AGAATGAGGTTACCAAAGATCAGGGTAACGCTTG | 1.6 |
| TAGCCTAGGTCATTGAGGGGCCAGTATAGAAAGC | 3.07 |
| AGAATGAGGTTATTCGTAGATCAGGGAAGAAAGT | 1.78 |
| CCTCGGAGGATAACAGGAGGTCAGAGCTGCCAGA | 1.5 |
| TCGAGTAGGTTAGGGGCACTCAGAATGGCGTCGA | -0.143 |
| TAGCCTAGGTCAGATCGGGCCAGTATTCGCTATA | 0.465 |
| CCAACTGGGGCAGAAAGGTTACCATACCATCCGG | 0.976 |
| CGTCAAAGTTCAACTAAGGTATCGTAAAGCACGC | 4.28 |
